Bioassay records from PubChem.
SENP7 block: inhibitors of human SENP7 protease. inhibition, % at 5 µM. AID 434973. Q9BQF6. recombinant SENP7, Z-RLRGG-aminoluciferin luminescence, 40 min. 330,000 compounds, 1.5% hits;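 active = inhibition above about 50% at the single test dose, limit read from the data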;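 also: plate controls were DMSO with enzyme for no effect and no enzyme buffer wells for full effect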
Target sequence (Q9BQF6 706-1050 limits assumed): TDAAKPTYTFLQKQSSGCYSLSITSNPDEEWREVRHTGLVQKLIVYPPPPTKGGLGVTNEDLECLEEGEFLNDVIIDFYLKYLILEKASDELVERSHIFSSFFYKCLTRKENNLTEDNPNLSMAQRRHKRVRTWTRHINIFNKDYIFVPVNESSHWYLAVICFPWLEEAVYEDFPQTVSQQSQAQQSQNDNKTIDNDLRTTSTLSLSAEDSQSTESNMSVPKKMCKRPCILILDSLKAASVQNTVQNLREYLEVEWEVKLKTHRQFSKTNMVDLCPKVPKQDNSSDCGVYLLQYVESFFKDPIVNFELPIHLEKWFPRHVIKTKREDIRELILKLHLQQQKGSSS
SENP8 block-1: inhibitors of human SENP8 protease; purified SENP8, Z-RLRGG-aminoluciferin cleavage, luminescence; 330,000 compounds, 1.2% hits; Q96LD8; inhibition, % at 10 µM; in the data active = inhibition above about 50%
Target sequence (Q96LD8 whole entry, looked up): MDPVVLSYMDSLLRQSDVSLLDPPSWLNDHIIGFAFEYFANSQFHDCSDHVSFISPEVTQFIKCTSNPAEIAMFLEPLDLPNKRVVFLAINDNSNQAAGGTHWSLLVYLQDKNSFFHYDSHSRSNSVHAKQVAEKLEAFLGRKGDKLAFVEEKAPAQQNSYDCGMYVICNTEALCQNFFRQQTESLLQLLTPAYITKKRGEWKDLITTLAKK
C8 TRAIL sens: caspase-8 TRAIL sensitization | 360,000 compounds, 1% hits | NB7+C8 cells + TRAIL, ATPlite viability luminescence | inhibition (viability loss, TRAIL sensitization), % at 10 µM | AID 624354;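 active = compounds causing at least 50% loss of cell viability in the single-dose screen, relative to plate controls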
PPC-1+TRAIL kill: PPC-1 cancer cell killing with TRAIL present; cell killing (% activity), % at 4 µM or 5 µM; 220,000 compounds, 0.41% hits; AID 1443; PPC-1 cells + TRAIL, ATPLite viability luminescence;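 active = cell killing above 50% in the first pass at 4 µM, then a duplicate retest at 5 µM averaging 50% or more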;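 also: plate controls were cells with TRAIL plus DMSO for no effect and medium-only wells lacking cells for full effect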
SENP8 block-2: SENP8 (human) protease inhibition; recombinant SENP8, Nedd8 substrate fluorescence; inhibition, % at 20 µM; 360,000 compounds, 0.64% hits; AID 602440; in the data active = inhibition mostly above about 40%, no sharp cut-off; inactive = mostly below about 27%
SENP6 inh: blocks the human protease SENP6. Q9GZR1. Recombinant SENP6 catalytic domain, aminoluciferin luminescence. inhibition, % at 10 µM. 330,000 compounds, 1.8% hits;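 active = inhibition above about 50% at the single tested dose, limit read from the data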;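 also: plate controls were DMSO wells with enzyme for no effect and DMSO wells lacking enzyme for full effect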
SENP8 conf: confirmation of human SENP8 protease inhibitors | shares compounds with SENP7 block | Recombinant SENP8, Z-RLRGG-aminoluciferin luminescence, 60 min | 6,200 compounds, 40% hits | inhibition, % at 12.5 µM | AID 488912;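 active = mean inhibition across replicates above about 50%, limit read from the data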
SENP6 conf: confirmation of human SENP6 protease inhibitors | recombinant SENP6, Z-RLRGG-aminoluciferin luminescence | shares compounds with SENP7 block | 6,200 compounds, 58% hits | inhibition, % at 12.5 µM
SENP7 confirm: human SENP7 inhibition, confirmed | 6,200 compounds, 69% hits | shares compounds with SENP7 block | inhibition, % at 12.5 µM | recombinant SENP7, Z-RLRGG-aminoluciferin luminescence, 40 min
Casp3 SENP sel: caspase-3 inhibition (SENP selectivity assay); shares compounds with SENP7 block; purified caspase-3, Z-DEVD-aminoluciferin luminescence, 60 min; inhibition, % at 12.5 µM; 6,200 compounds, 60% hits; AID 488918;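 active = mean inhibition above about 50%, limit read from the data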;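 also: plate controls were enzyme with DMSO for no effect and wells without caspase-3 for full effect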
Luc interf: luminescence interference (SENP counter-screen) | shares compounds with SENP7 block | inhibition, % at 12.5 µM | Pre-incubated SENP8/Z-RLRGG-aminoluciferin, luciferase luminescence interference | 6,200 compounds, 39% hits;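 active = mean inhibition above about 50% when retested at one dose, limit read from the data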;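 also: plate controls were DMSO wells with completed reaction for no effect and substrate without enzyme for full effect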
Starred values were filed as active, the others as inactive; i = inactive; . = no result shown. A selection: hits, their analogues and other compounds. The true share with any hit is near 3%.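 The calls were made as follows, unless noted: active = mean inhibition above about 50% in the one-dose retest (limit read from the data); inactive = the rest.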

SMILES	SENP7 block	SENP8 block-1	C8 TRAIL sens	PPC-1+TRAIL kill	SENP8 block-2	SENP6 inh	SENP8 conf	SENP6 conf	SENP7 confirm	Casp3 SENP sel	Luc interf
CCOc1ccc(NC(=O)C2CCCN2S(=O)(=O)c2ccc3c(c2)C(C)(C)C(=O)N3C)cc1 (centres undefined)	-7.2	5.7	-10.2	.	18.2	-1.8	.	.	.	.	.
COc1ccc(/C=C/C(=O)c2ccccn2)cc1	14.9	16.8	-1.3	5.6	-21.5	27.1	.	.	.	.	.
CCCc1nnc(NC(=O)CS(=O)(=O)c2ccccc2)s1	-2.2	-4.2	8.3	.	8.1	-12.1	.	.	.	.	.
CCCC(=O)Nc1ccc(C(=O)Nc2cccc(OC)c2)cc1	41.4	31.3	2.9	20.5	6.9	13.5	.	.	.	.	.
CCCCn1c(/C=N/Nc2nc3ccccc3[nH]2)nc2ccccc21	3.1	-10.8	27.0	0.4	26.3	-11.8	.	.	.	.	.
CCOC(=O)c1[nH]c2ccc(Br)cc2c1NC(=O)CCN1CCCC(C)(C)C1	2.9	-4.7	-2.5	20.7	-52.2	-20.4	.	.	.	.	.
CCCc1nnc(NC(=O)CC(=O)Nc2ccccc2C(=O)O)s1	38.4	42.9	-10.4	28.5	-0.3	60.8*	65.4*	60.9*	83.6*	87.1*	59.6*
COc1cc(NC(=O)c2ccccc2-n2cnnn2)cc(OC)c1	-3.2	5.7	7.6	.	17.0	-1.1	.	.	.	.	.
Clc1ccc2nc(N3CCCCC3)sc2c1	89.6*	88.4*	16.2	5.8	32.6	97.0*	77.7*	84.0*	89.3*	82.1*	46.4
O=C(/C=C/c1ccccc1)n1cnnc1SC/C=C/c1ccccc1	28.9	8.1	-12.1	-12.7	12.9	58.9*	38.6	48.0	68.4*	32.4	37.5
COc1ccc(C(=O)Nc2nc(OCC(F)(F)F)cnc2/C=C\c2ccccc2)c(OC)c1	.	.	-0.9	.	i	.	.	.	.	.	.
c1ccc(-c2cn3c(n2)-c2ccccc2C3)cc1	97.2*	96.0*	68.7*	44.5	-41.8	96.4*	98.9*	99.7*	102.7*	98.8*	96.7*
O=C(Nc1nc2ccccc2[nH]1)C1CC1	-13.0	-6.2	23.5	6.3	20.8	-31.7	.	.	.	.	.
COC(=O)c1ccc(COc2ccc3c(C)c(C)c(=O)oc3c2)o1	29.8	53.9*	2.9	10.1	-275.8	39.2	10.8	9.6	4.4	-0.2	1.5
COc1ccc(CCNC(=O)CCNS(=O)(=O)c2cccc3nsnc23)cc1OC	12.9	5.8	23.5	10.4	4.8	-7.0	.	.	.	.	.
c1ccc(NC2=NCCN2CCC2CCCC2)cc1	2.0	-0.1	7.1	.	11.4	-7.6	.	.	.	.	.
COc1ccc(CCn2c(N)c(C#N)c3nc4ccccc4nc32)cc1OC	45.6	54.1*	-2.4	9.0	-445.5	62.0*	-1.9	22.1	4.1	6.2	2.0
c1ccc(Cn2nc(-c3ccccc3)nc2-c2ccccc2)cc1	40.6	47.3	-7.2	9.2	11.1	61.9*	45.3	38.5	73.5*	29.3	16.6
O=C(COc1ccc(F)c(Cl)c1)N1CCCCCCC1	5.4	-8.4	-26.6	.	4.0	-11.3	.	.	.	.	.
CCC(C(=O)Nc1cccnc1)n1c(=O)[nH]c2ccccc2c1=O (centres undefined)	4.1	2.1	7.0	.	-11.0	17.4	.	.	.	.	.
Cc1cc(C(=O)Nc2cnc3ccccc3c2)ccc1[N+](=O)[O-]	9.1	-27.9	9.9	0.0	20.8	-18.0	.	.	.	.	.
Cc1cc(NCc2ccccn2)ccc1Br	53.4*	38.6	2.3	5.1	11.0	47.4	42.7	40.5	69.4*	39.0	51.6*
CC(=O)Nc1cccc(NC(=O)C2CC(=O)N(CCc3ccc(F)cc3)C2)c1 (centres undefined)	5.7	2.8	-1.9	.	3.7	-3.2	.	.	.	.	.
COc1cc(/C=C/C(=O)OCC(=O)NC(=O)NC(C)C)cc(S(=O)(=O)N2CCc3ccccc32)c1OC	-4.9	-12.6	-8.3	8.3	15.3	-16.0	.	.	.	.	.
COc1ccc(NC(=O)CSc2ncccc2C(=O)OC(C)C)cc1OC	-7.0	11.1	8.0	2.5	12.3	-1.6	.	.	.	.	.
SMILES	SENP7 block	SENP8 block-1	C8 TRAIL sens	PPC-1+TRAIL kill	SENP8 block-2	SENP6 inh	SENP8 conf	SENP6 conf	SENP7 confirm	Casp3 SENP sel	Luc interf
COc1ccsc1NC(=O)OCc1ccc(Cl)cc1	37.9	49.4	-4.7	.	1.7	50.5*	57.9*	56.3*	84.5*	55.2*	62.5*
Cc1ccc(-c2cc(-c3cccc(F)c3)n[nH]2)c(O)c1	43.5	40.5	7.6	25.6	26.4	77.8*	74.6*	72.4*	87.2*	13.2	18.6
O=C(CNc1cccc2ccccc12)N/N=C/c1cccc(Oc2ccccc2)c1	24.5	51.4*	-7.6	7.9	-260.9	67.3*	6.6	-3.4	-6.1	-4.3	-4.1
Cc1ccc(/C=C/C2=NN(C)C(=O)CC2)cc1	85.6*	76.1*	53.2*	38.7	18.6	2.8	75.3*	81.1*	97.6*	92.6*	61.6*
N#C/C(=C(/O)c1cc2ccccc2o1)c1nc2ccccc2s1	70.2*	95.5*	2.9	-0.4	-18.0	-6.6	-2.1	32.4	28.1	17.7	60.6*
CC(C)Oc1ccc2ccccc2c1CNC[C@H]1O[C@@H](n2ccc(N)nc2=O)[C@H](O)[C@@H]1O	.	.	-4.8	.	11.5	.	.	.	.	.	.
Cc1ccc(C(=O)ONc2ccc(N=O)cc2)cc1	99.9*	97.8*	-5.1	15.1	25.6	96.1*	30.5	100.7*	103.7*	90.5*	31.1
Cc1ccc(Nc2ccccc2)cc1	2.7	-5.5	-2.9	13.9	18.0	-18.8	.	.	.	.	.
Nc1cc(C2CCCC2)nn1-c1ccccc1	41.5	32.3	25.9	7.0	4.8	62.1*	37.5	38.9	77.0*	81.4*	55.0*
Nc1nc(-c2ccc3ccccc3c2)cs1	73.8*	68.6*	32.6	33.5	-255.3	33.2	0.1	83.1*	96.8*	64.0*	84.3*
Cc1ccc(C(=O)O/N=C\c2ccc(N3CCOCC3)c([N+](=O)[O-])c2)cc1	-3.4	-14.5	-1.0	18.5	30.2	-37.7	.	.	.	.	.
CN1CC=C2C(C#N)=C(N)C(C#N)(C#N)[C@H](c3ccoc3)[C@H]2C1	40.7	26.8	4.5	1.4	i	75.9*	11.7	9.7	2.5	-1.7	-7.2
O=C(Nc1cccc(Cl)c1)Nc1ccc2c(c1)OCO2	74.6*	60.8*	25.1	-8.3	22.9	82.7*	28.5	76.6*	94.3*	55.8*	20.7
